VACV Venus inh: vaccinia inhibition (Venus reporter); Vaccinia virus Venus reporter expression, fluorescence; Potency, µM (top dose mostly 36.5 µM), inactives show top-dose activity change, negative = inhibition, most hits filed as inhibitors; 330,000 compounds, 0.46% hits; AID 720580; calls by dose curve; tested in A549 cells; also: nearly all actives have a fitted effect of over 30% in size
RE007 growth inh: less growth of the S. pombe RE007 Vpr strain; S. pombe RE007 Vpr strain, BacTiter-Glo ATP luminescence, 24 h; Potency, µM (highest dose often 92.2 µM), for inactives: top-dose activity change, negative = less growth, hits mostly inhibitors; 360,000 compounds, 0.21% hits; active = well fitted falling curve with a large enough effect; inconclusive = small, poorly fitted or top-dose-only effect; inactive = no such curve, though single readings can be large or run the other way; also: nearly all actives have a fitted effect of over 50% in size
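Fission yeast RE007 carrying one integrated HIV-1 vpr copy, seeded at OD 0.01 in PMG+AL medium with 23 nL pinned compound. Grown 24 h at 30 degrees; viability read by BacTiter-Glo luminescence after 5 min.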
VACV mCherry inh: inhibitors of vaccinia virus infection (mCherry reporter signal); Vaccinia virus mCherry reporter infection, fluorescence; Potency, µM (series often up to 36.5 µM), for inactives: top-dose activity change, negative = inhibition, most hits filed as inhibitors; 310,000 compounds, 0.63% hits; calls by dose curve; tested in A549 cells; also: nearly all actives have a fitted effect of over 35% in size
Tb PYK inh: blocks Trypanosoma brucei pyruvate kinase; Potency, µM (doses to about 76.8 µM), inactives show at the highest dose activity, negative = inhibition, hits mostly inhibitors; AID 624173; 410,000 compounds, 0.12% hits; TbPYK enzyme, Kinase-Glo Plus ATP luminescence, 45 min; Q57TT1; also: nearly all actives have a fitted effect of over 50% in size
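Luminescent Kinase-Glo Plus end-point after 45 min room-temperature reaction of T. brucei pyruvate kinase started with 130 uM ADP (final). Buffer TEA 50 mM pH 7.2 with KCl, MgCl2, BSA, Tween-20; titration-based qHTS with fitted concentration-effect curves.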
LmPK inh: inhibitors of Leishmania mexicana pyruvate kinase; Potency, µM (top dose mostly 57.5 µM), inactives show top-dose activity change, negative = inhibition, hits mostly inhibitors; AID 1721; purified LmPK, Kinase-Glo ATP luminescence, 1 h; 290,000 compounds, 0.37% hits
Target sequence (Q27686 whole entry, looked up): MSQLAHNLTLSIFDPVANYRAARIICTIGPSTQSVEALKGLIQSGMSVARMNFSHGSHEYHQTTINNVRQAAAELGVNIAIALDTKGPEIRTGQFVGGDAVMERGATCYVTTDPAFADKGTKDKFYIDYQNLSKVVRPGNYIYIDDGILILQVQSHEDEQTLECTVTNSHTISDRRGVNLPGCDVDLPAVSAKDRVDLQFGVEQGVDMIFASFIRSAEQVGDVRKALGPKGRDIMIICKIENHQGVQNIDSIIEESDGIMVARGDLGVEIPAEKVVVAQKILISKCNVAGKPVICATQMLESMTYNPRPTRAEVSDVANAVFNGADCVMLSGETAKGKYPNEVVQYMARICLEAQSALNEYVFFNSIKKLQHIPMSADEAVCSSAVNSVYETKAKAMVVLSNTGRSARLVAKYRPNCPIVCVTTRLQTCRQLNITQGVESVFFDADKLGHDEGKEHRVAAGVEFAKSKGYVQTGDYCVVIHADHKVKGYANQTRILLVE
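Purified LmPK (0.1 nM) with 0.5 mM PEP and 0.1 mM ADP in imidazole buffer pH 7.2 with MgCl2/KCl, 1 h at room temperature. ATP formed was read by luciferase luminescence and normalized to no-enzyme and uninhibited controls.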
AMA1 RON2 block: inhibitors of Plasmodium falciparum AMA1-RON2 interaction; Potency, µM (highest dose often 58.2 µM), for the others: top-dose activity change, negative = inhibition, hits mostly inhibitors; 360,000 compounds, 0.2% hits; AlphaScreen AMA1-biotinylated RON2 peptide binding;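 also: 0% = vehicle wells and -100% = peptide control; nearly all actives have a fitted effect of over 45% in size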
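AMA1 (3D7) with his tag at 25 nM final met compounds first, then biotinylated RON2 peptide at 25 nM; detection used donor plus acceptor beads, 10 µg/mL apiece, read by AlphaScreen after 30 min at room temperature.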
Starred values were filed as active, the others as inactive; i = inactive; ? = inconclusive; / = not tested or not shown; + = active, no number; [ ] = dose if it differs, or a comment. This is a sample that favours compounds with a hit; in the whole collection about 1.3% have one here. Unless noted, calls follow the shape of the dose curve; as a rule, active = well fitted curve in the direction sought with a large enough effect; inconclusive = small, poorly fitted or top-dose-only effect, or another doubt; inactive = no such curve, though single readings can be large; an effect the other way counts as inactive or inconclusive. Unless noted, % is scaled to controls: 0 for no effect and ±100 for the full control effect; potency is read from the fitted curve at half-maximal effect.

SMILES	VACV Venus inh	RE007 growth inh	VACV mCherry inh	Tb PYK inh	LmPK inh	AMA1 RON2 block
CCOC(=O)c1c(NS(=O)(=O)c2ccc(Br)cc2)sc2c1CCC2	38%	9%	-4%	28µM*	/	6%
COC(=O)N/N=C/c1cn(Cc2ccc(F)cc2)c2ccccc12	/	16%	/	-1%	-4%	-1%
CN1C[C@H]2c3ccccc3Oc3ccc(Cl)cc3[C@@H]2C1	/	/	/	5%	/	/
CN(C)C(=O)Oc1cccc(-c2cn3cc(Cl)ccc3n2)c1	-17%	-20%	-2%	-7%	-4%	-6%
CCOC(=O)C1CCCCN1C(=O)c1cnn(-c2nccc(-c3cc(C)sc3C)n2)c1C1CC1 (centres undefined)	-19%	/	-24%	/	/	/
Cc1cccc(-c2cccc(C(=O)N3CCc4c(cnc(C)c4CNC(=O)c4cncs4)C3)c2)c1	-10%	/	-20%	/	/	/
CC1(C)S[C@@H]2[C@H](N3C(=O)C(c4ccccc4)NC3(C)C)C(=O)N2[C@H]1C(=O)O (some centres undefined)	-14%	/	i	/	/	/
COc1cc(-c2cc(C)c3cccc(OC)c3n2)cc2c1OCCN(C(=O)CC1NC(=O)c3ccccc31)C2 (centres undefined)	0%	/	i	/	/	/
Cc1nc2cc(NC(=O)[C@@H]3C[C@@H](Sc4ccccn4)CN3Cc3cccc(F)c3)ccc2s1	8%	/	-5%	/	/	/
COC1=CC(=O)C=C(OC)C1=O	-14%	-15%[18.4 µM]	-2%	?	/	11%
CC[n+]1ccnc2ccccc21	13µM*	/	18µM*	/	/	/
S=c1[nH]nc(CCSCc2ccccc2)n1-c1ccccc1	/	7%	/	5.6µM*	-7%	69%
C=CC(=O)N1C/C(=C/c2ccc(F)cc2)C(=O)/C(=C\c2ccc(F)cc2)C1	7.9µM*	-16%	?	-9%	/	1%
O=C(CSc1nnc(-c2cccc(Br)c2)o1)NCC1CCCO1 (centres undefined)	14µM*	-14%	?	0%	/	-20%
COC(=O)C1=C(C)NC(=O)/C1=C\c1cc(C)n(-c2ccccc2C)c1C	-16%	16µM*	?	-1%	0%	-17%
CCn1c2ccccc2c2cc(CN3CCOc4ccc(C(O)c5cccnc5)cc4C3)ccc21 (centres undefined)	?	/	-20%	/	/	/
CCC(=O)NC(c1ccc(Cl)cc1Cl)c1ccc2cccnc2c1O (centres undefined)	?	-9%	2µM*	-13%	-1%	8%
Cc1ccn2cc(-c3cc4ccccc4oc3=O)nc2c1	0%	-11%	0%	-18%	14µM*	10%
COc1ccc(N2CCN(C(=O)c3cc(-c4cc(OC)ccc4OC)nc4ccccc34)CC2)cc1	-24%	19%	-29%	-8%	2%	5µM*
c1ccc(-c2cc(NCCN3CCCCC3)c3ccccc3n2)cc1	11µM*	-8%	?	-1%	2%	3%
Cc1cc(C(=O)Nc2ccccc2-c2nc(CNC(=O)C3COc4ccccc4O3)c(C)o2)c(C)o1 (centres undefined)	17%	/	-1%	/	/	/
COc1ccc(-c2nc3ccc(C4=C(C)CC(=O)NN4)cc3[nH]2)cc1	/	/	/	3%	/	/
Cc1cc(Cl)ccc1N=c1ssnc1Cl	?	74%	-30%[1.46 µM]	?	-12%	21%
CCc1n[nH]c(=S)n1/N=C/c1ccc(N(C)c2ccccc2)cc1	-13%	-2%	-15%	?	-4%	81%
Cc1cccc(CNC(=O)c2cnn(-c3ncc(C)c(-c4ccc(F)cc4)n3)c2C)n1	-22%	/	-3%	/	/	/
SMILES	VACV Venus inh	RE007 growth inh	VACV mCherry inh	Tb PYK inh	LmPK inh	AMA1 RON2 block
Cc1ccc(-c2nc(-c3cc4cc(Cl)ccc4oc3=O)sc2C)cc1	10%	/	-14%	/	/	/
CCCCC(=O)NC(c1ccc(Cl)cc1Cl)c1ccc2cccnc2c1O (centres undefined)	?	-21%	?	-21%	0%	109%
CNC(=S)N/N=C/c1cn(Cc2ccc(F)cc2)c2ccccc12	?	21%	3.2µM*	-4%	3%	9%[2.32 µM]
CO[C@@H]1[C@@H]([C@H](C)[C@@H]2O[C@@]3(CC[C@@](C)([C@H]4CC[C@@](C)([C@H]5O[C@H]([C@H]6O[C@](C)(O)[C@H](C)C[C@@H]6C)C[C@H]5O[C@H]5C[C@@H](OC)[C@H](OC)[C@@H](C)O5)O4)O3)C[C@@H](O)[C@@H]2C)O[C@@](O)(CC(=O)O)[C@H](C)[C@H]1OC	/	/	/	0%	/	/
O=[N+]([O-])c1ccc(Cl)cc1C=NNc1ccccn1	-2%	5%	i	0%	/	23%
Cc1[nH]n(-c2ccccc2)c(=S)c1C=Nc1ccc([N+](=O)[O-])cc1	-6%	39%	i	2.8µM*	-26%	6%
N#CC1=C2SCN(c3ccccc3)CN2C(=O)CC1c1ccccc1Cl (centres undefined)	-17%	-11%	-5%	?	2%	-6%
CCOC(=O)N1CCN(C(=O)C2CCN(C(=O)c3ccccc3C)CC2)CC1	-4%	?	-11%	7.9µM*	/	-1%
C/C=C/c1ccc(OCCCNC(C)CC)c(OC)c1 (centres undefined)	/	-14%	/	0%	-6%	20µM*
Cc1ccccc1-c1cc2c(nn1)-c1ccccc1C2=O	1%	-19%	-13%	-20%	5µM*	-14%
Cc1cccc(NS(=O)(=O)c2ccc(C)c(C(=O)OCC(=O)Nc3cc(C)on3)c2)c1	9%	-7%	22µM*	5%	0%	-5%
CN(C)CC(C)(O)c1ccc2c(c1)CN(Cc1cccn1-c1cccnc1)CCO2 (centres undefined)	-7%	/	-15%	/	/	/
CC(=O)Oc1cccc(N2C(=O)C3C(C2=O)C2C=CC3C23CC3)c1 (centres undefined)	/	-1%	/	-25%	-3%	-3%
CCOC(=O)CSc1nc2ccc(NC(=O)c3ccccc3F)cc2s1	1%	/	-15%	?	/	/
COc1ccccc1C1CC(c2c(-c3ccccc3)c3cc(Cl)ccc3[nH]c2=O)=NN1S(C)(=O)=O (centres undefined)	11µM*	1%	11µM*	4%	3%	-11%
C[C@H](NC(=O)c1ncn2c1c(=O)[nH]c1ccc(Br)cc12)c1ccccc1	13µM*	-16%	?	1%	/	-6%
CCCCCOc1ccc(Br)cc1/C(C)=N/NC1=NCCN1	13µM*	-8%	?	3%	-1%	59%
CCOC(=O)c1c(OCC)[nH]c2c1cc(O)c1ccccc12	-27%	-18%	-28%	-19%	?	15µM*
CCOc1ccc(/C=C/C(=O)C(C(N)=O)=C2SCCS2)cc1	-26%	1%	4.5µM*	4%	0%	-17%
N#CC1C(=O)c2ccccc2C1c1ccccc1 (centres undefined)	-14%	8.9µM*	i	-25%	/	-27%
COc1ccc(N2C(=O)CC(N3CCN(c4ccc(S(C)(=O)=O)cc4)CC3)C2=O)cc1 (centres undefined)	-5%	-25%	i	-5%	4%	-2%
